Measurements from PubChem BioAssay AID1159580 (chemical genetic matrix, 2015).
Values joined by “and” are separate entries in the source; they are usually repeats but may differ in a detail not shown here. Equal values may be shown once. Among all 5,500 compounds or so, about 2,000 (36%) were called active. Another 18% or so got no clear call; they are omitted. No stated cut-off is given here; in the data, active means normalized growth mostly below about 0.91 (no sharp cut-off); inconclusive means no clear call, values can overlap the other calls; inactive means mostly above about 0.92. The list shows a part of the results.

Assay: chemical genetic growth profiling, strain panel (AID 1159580);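 further: tested at 20 µM; growth read once vehicle control cultures reached saturation at 30 °C; 1 = growth at the plate median or of vehicle wells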
Settings: S. cerevisiae deletion strains, growth OD

Measured: normalized growth

O=C(COc1ccc(Cl)cc1)N1CCN(Cc2ccc3c(c2)OCO3)CC1
active: locus YDR502C, strain sam2, stronger effect = lower value 0.908 | locus YGR135W, strain pre9, stronger effect = lower value 0.825 | locus YMR223W, strain ubp8, stronger effect = lower value 0.898 | locus YNL307C, strain MCK1, stronger effect = lower value 0.9 | locus YOR184W, strain ser1, stronger effect = lower value 0.845
0.773 (active) and 0.983 (inactive): locus YJL095W, strain BCK1, stronger effect = lower value
inactive: locus YAL013W, strain DEP1, stronger effect = lower value 0.989 | locus YBR021W, strain FUR4, stronger effect = lower value 0.977 | locus YBR229C, strain ROT2, stronger effect = lower value 0.98 | locus YCL029C, strain bik1, stronger effect = lower value 0.979 | locus YDL035C, strain GPR1, stronger effect = lower value 0.93 | locus YDL074C, strain BRE1, stronger effect = lower value 1 | locus YDL101C, strain DUN1, stronger effect = lower value 0.985 | locus YDL134C, strain PPH21, stronger effect = lower value 0.958 | locus YDL185W, strain tfp1, stronger effect = lower value 0.962 | locus YDL192W, strain arf1, stronger effect = lower value 0.945 | locus YDR101C, strain arx1, stronger effect = lower value 1.01 | locus YDR150W, strain NUM1, stronger effect = lower value 0.976 | locus YDR162C, strain NBP2, stronger effect = lower value 0.918 | locus YDR318W, strain mcm21, stronger effect = lower value 0.921 | locus YDR388W, stronger effect = lower value 0.972 | locus YEL061C, strain CIN8, stronger effect = lower value 0.985 | locus YER110C, stronger effect = lower value 0.962 | locus YER155C, strain BEM2, stronger effect = lower value 1.02 | locus YER167W, strain BCK2, stronger effect = lower value 0.987 | locus YGL078C, strain dbp3, stronger effect = lower value 1 | locus YGL086W, strain mad1, stronger effect = lower value 0.973 | locus YGL248W, strain PDE1, stronger effect = lower value 0.983 | locus YGR078C, strain PAC10, stronger effect = lower value 0.952 | locus YGR252W, strain gcn5, stronger effect = lower value 0.938 | locus YHR030C, strain SLT2, stronger effect = lower value 0.954 and 0.981 | locus YHR079C, strain IRE1 (second series), stronger effect = lower value 0.977 | locus YHR079C, strain IRE1, stronger effect = lower value 0.972 | locus YHR094C, strain hxt1, stronger effect = lower value 0.978 | locus YHR129C, strain ARP1, stronger effect = lower value 0.977 | locus YHR200W, strain rpn10, stronger effect = lower value 0.976 | locus YIL066C, strain RNR3, stronger effect = lower value 0.887 | locus YIL073C, strain SPO22, stronger effect = lower value 0.827 | locus YIL125W, strain kgd1, stronger effect = lower value 1 | locus YIR030C, strain dcg1, stronger effect = lower value 0.973 | locus YJL134W, strain LCB3, stronger effect = lower value 0.977 | locus YJL168C, strain set2, stronger effect = lower value 0.98 | locus YJL187C, strain SWE1 (second series), stronger effect = lower value 0.932 | locus YJR043C, strain POL32, stronger effect = lower value 1.08 | locus YJR066W, strain TOR1, stronger effect = lower value 0.916 | locus YJR075W, strain HOC1, stronger effect = lower value 0.943 | locus YKL009W, strain mrt4, stronger effect = lower value 0.987 | locus YKL068W, stronger effect = lower value 0.983 | locus YKL085W, strain MDH1 (second series), stronger effect = lower value 0.98 | locus YKL085W, strain MDH1, stronger effect = lower value 0.98 | locus YKL190W, strain CNB1, stronger effect = lower value 0.976 | locus YKR001C, strain vps1, stronger effect = lower value 1.04 | locus YLR039C, strain RIC1, stronger effect = lower value 0.738 | locus YLR058C, strain SHM2, stronger effect = lower value 0.962 | locus YLR102C, strain apc9, stronger effect = lower value 0.986 | locus YLR113W, strain HOG1, stronger effect = lower value 1 | locus YLR262C, strain YPT6, stronger effect = lower value 0.668 | locus YLR268W, strain sec22, stronger effect = lower value 0.911 | locus YLR330W, strain CHS5, stronger effect = lower value 0.979 | locus YLR342W, strain FKS1 (second series), stronger effect = lower value 0.902 | locus YLR371W, strain rom2, stronger effect = lower value 0.985 | locus YLR418C, strain cdc73, stronger effect = lower value 0.864 | locus YML016C, strain PPZ1, stronger effect = lower value 0.97 | locus YML032C, strain rad52, stronger effect = lower value 0.952 | locus YML124C, strain tub3, stronger effect = lower value 0.998 | locus YMR078C, strain ctf18, stronger effect = lower value 0.971 | locus YMR307W, strain GAS1, stronger effect = lower value 1.01 | locus YNL067W, strain RPL9B, stronger effect = lower value 0.957 | locus YNL183C, strain NPR1, stronger effect = lower value 0.918 | locus YNL233W, strain BNI4, stronger effect = lower value 0.941 | locus YNL250W, strain rad50, stronger effect = lower value 0.981 | locus YNL271C, strain bni1, stronger effect = lower value 0.988 | locus YNL298W, strain CLA4, stronger effect = lower value 0.983 | locus YNL322C, strain KRE1, stronger effect = lower value 0.976 | locus YNR052C, strain pop2, stronger effect = lower value 0.943 | locus YOL012C, strain htz1 1.78 | locus YOL147C, strain pex11, stronger effect = lower value 0.962 | locus YOR061W, strain CKA2, stronger effect = lower value 0.971 | locus YOR069W, strain VPS5, stronger effect = lower value 0.973 | locus YOR136W, strain idh2, stronger effect = lower value 0.992 | locus YOR144C, strain elg1, stronger effect = lower value 0.993 | locus YOR231W, strain MKK1, stronger effect = lower value 0.999 | locus YOR316C, strain cot1, stronger effect = lower value 0.984 | locus YPL055C, strain LGE1, stronger effect = lower value 0.998 | locus YPL241C, strain CIN2, stronger effect = lower value 0.974 | locus YPL256C, strain CLN2, stronger effect = lower value 0.97 | locus YPR119W, strain clb2, stronger effect = lower value 0.989 | locus YPR141C, strain kar3, stronger effect = lower value 0.988 | locus YPR163C, strain tif3, stronger effect = lower value 0.955 | locus YPR167C, strain met16, stronger effect = lower value 0.987 | strain wtn01, stronger effect = lower value 0.905
